An excerpt weighted towards active compounds, which were near 21% of everything screened.
Shiga toxin inh = A qHTS for Small Molecule Inhibitors of Shiga Toxin; Vero cells, Shiga toxin protein synthesis inhibition reporter; inhibition, % at 38.7 µM; 290,000 compounds, 9.2% hits; in the data active = inhibition mostly above about 28%, no sharp cut-off; inactive = mostly below about 43%; also: 0% is about no effect
Cycloheximide cs = Cycloheximide Counterscreen for Small Molecule Inhibitors of Shiga Toxin; max response, %; AID 2314, 2010; cell reporter, cycloheximide protein synthesis inhibition counterscreen; 300,000 compounds, 12% hits; in the data active = max response mostly above about 13%, no sharp cut-off; inactive = mostly below about 14%; also: read at 38.3 µM for the half of the compounds with a filed dose; 0% is about no effect
NS1 function inh = qHTS Assay for Inhibitors of Influenza NS1 Protein Function; Potency, µM (doses to about 46.1 µM), for the others: at the top dose activity, positive = more growth; 270,000 compounds, 0.4% hits; AID 2326, 2010; calls by dose curve; also: potency is read from the fitted curve at half-maximal effect; actives are rising curves; nearly all actives have a fitted effect of over 50% in size
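In this qHTS, NS1 from influenza A is expressed in budding yeast, where it slows growth. Cells are switched from glucose to 2% galactose medium (pH 6.0, -URA), treated with compound, and growth recovery is read at OD600.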
Pf growth 48h = Primary qHTS for delayed death inhibitors of the malarial parasite plastid, 48 hour incubation | P. falciparum luciferase growth in erythrocytes, 48 h | AID 504832, 2011 | Potency, µM (top dose mostly 28.7 µM), without a hit: at the highest dose activity change, negative = inhibition, hits mostly inhibitors | 310,000 compounds, 5.9% hits; also: potency is read from the fitted curve at half-maximal effect; % is scaled to controls: 0 for no effect and ±100 for the full control effect
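Luciferase-expressing P. falciparum in infected erythrocytes (2% hematocrit, 0.1% parasitemia final) in RPMI 1640/0.5% Albumax were exposed to compound for 48 hours at 37 C, 5% CO2; growth read as luminescence.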
Pf growth 96h = Primary qHTS for delayed death inhibitors of the malarial parasite plastid, 96 hour incubation. 320,000 compounds, 6.9% hits. Potency, µM (doses to about 28.7 µM), for the others: top-dose activity change, negative = inhibition, most hits filed as inhibitors. P. falciparum luciferase reporter growth, 96 h; also: potency is read from the fitted curve at half-maximal effect; % is scaled to controls: 0 for no effect and ±100 for the full control effect
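Two-generation exposure (96 h) targets delayed-death phenotype. Reporter parasites carrying integrated firefly luciferase, in red cells at 2% hematocrit and 0.05% parasitemia final, kept at 37 C, 5% CO2; luminescence loss indicates inhibition.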
An asterisk follows results filed as active; i = inactive; ? = inconclusive; nt = no result given. Unless noted, calls follow the shape of the dose curve; as a rule, active = well fitted inhibition curve with a large enough effect; inconclusive = small, poorly fitted or top-dose-only effect, or another doubt; inactive = no such curve, though single readings can be large or run the other way.

SMILES	Shiga toxin inh	Cycloheximide cs	NS1 function inh	Pf growth 48h	Pf growth 96h
CN(Cc1cnn(C)c1)C(=O)c1cc(COc2c(F)cccc2F)on1	46.0	19.0*	-5.7%	35.3%	-4.9%
CCOC(=O)N1CCN(C(=O)/C=C/c2ccc3c(c2)OCO3)CC1	11.8	-1.5	-0.9%	-5.3%	?
CCOc1ccc(Br)cc1C1C(C(=O)OC)=C(N)Oc2cc(N(C)C)ccc21 (configuration not stated)	-8.6	1.0	6.5%	nt	?
O=S(=O)(c1ccccc1F)N1CCN(c2nc(-c3cccnc3)nc3ccccc23)CC1	nt	nt	nt	11.7µM*	?
Cc1oc(-c2cccs2)nc1CSCC(=O)NC1CC1	-34.2	-2.8	5.4%	9.5%	-11.2%
Cc1ccc(S(=O)(=O)N2CCN(C(=O)COc3ccc(Br)cc3)CC2)cc1	nt	nt	nt	13.1µM*	?
CCC(=O)Nc1cccc(NC(=S)NC(=O)c2ccccc2)c1	15.8*	53.8*	-0.6%	151.4%	341.8%
OCCCc1nc2ccccc2[nH]1	-19.9	-4.9	nt	?	?
N#CC1=C(N)Oc2cc(O)ccc2C1c1ccncc1 (configuration not stated)	-19.9	-0.7	-6.2%	0.3%	9.28µM*
O=C(N/N=C/c1ccccc1O)C(=O)Nc1ccccn1	77.2*	24.2*	nt	?	?
O=C(NN=C1CCCCCCC1)c1ccccn1	39.4	23.5*	-1.8%	58.7%	184.5%
C/C(=N/NC(=O)CN1CCN(Cc2ccccc2Cl)CC1)c1cccs1	5.9	5.7	-2.4%	20.4%	52.2%
COc1ccc(O)c(/C=N/NC(=O)CN2CCS(=O)(=O)CC2)c1	-2.7	4.6	0.0%	-15.1%	-5.3%
C=CCOC(=O)c1sc(N2C(=O)c3oc4ccccc4c(=O)c3C2c2ccco2)nc1C (configuration not stated)	nt	nt	2.5%	nt	nt
N#Cc1ccc(N2CCCNCC2)nc1	-3.7	-4.1	6.4%	3.0%	-0.6%
CCN1C(=O)NC2C1N(S(C)(=O)=O)CCN2S(C)(=O)=O (configuration not stated)	-10.5	1.8	1.9%	5.8%	23.0%
CCCCNC(=O)c1cc(-c2ccc3c(c2)OCO3)on1	57.0*	37.6*	-0.8%	117.3%	-6.4%
Cc1ccc([N+](=O)[O-])cc1S(=O)(=O)Nc1cccc(-c2ccc(N3CCCC3)nn2)c1	nt	nt	nt	41.2%	26.5%
O=C(c1ccc(-n2cccc2)cc1)N1CCCCC1	49.0	25.6*	nt	57.0%	77.5%
C/C(=N\OC(=O)NC(C)C)c1sc(-c2ccccc2)nc1C	52.2	26.3*	-144.9%	41.4%	24.1%
CCOc1ccccc1NC(=O)C(OC(=O)c1cnccn1)c1ccccc1 (configuration not stated)	nt	nt	nt	-13.5%	-4.3%
CCCCN1C(=O)CN(CCc2ccccc2)C(=O)C1c1ccc(OC)cc1 (configuration not stated)	-22.8	-2.2	-0.7%	?	5.22µM*
CC(=O)Nc1ccc(OCC(O)CN2CCN(c3ccc(Cl)cc3)CC2)cc1 (configuration not stated)	-10.5	-1.9	2.6%	?	?
Nc1nonc1-c1noc(-c2ccccc2)n1	57.2*	41.6*	18.0%	61.8%	37.9%
O=C(NC(=S)Nc1ccc2c(c1)OCO2)c1ccc(Cl)cc1	107.9*	76.4*	-1.0%	239.0%	89.9%
SMILES	Shiga toxin inh	Cycloheximide cs	NS1 function inh	Pf growth 48h	Pf growth 96h
CCCN1CCC(=O)N([C@H](CSc2ccc(OC)cc2)c2ccccc2)CC1	37.1*	14.7*	1.3%	?	?
O=C(NCC(=O)N1CCN(c2ccccc2O)CC1)c1ccccc1	77.1*	43.8*	0.5%	-1.7%	0.2%
Cc1cc2c(c(=O)o1)C1O[C@](CCCCN3C(=O)c4ccccc4C3=O)(Cc3cc(C#N)ccc31)O2	i	-1.5	?	?	?
O=C(N/N=C/c1ccc2ncccc2c1)c1cc(-c2cccs2)nc2ccccc12	-2.0	-1.7	7.5%	?	?
O=C(OCc1ccc(F)cc1)c1cc(S(=O)(=O)N2CCCCC2)ccc1N1CCOCC1	nt	nt	nt	-5.1%	?
[O-][N+]1=c2ccc(Nc3ccccc3)cc2=NC12CCCCC2	88.8*	50.8*	-123.1%	9.28µM*	nt
COc1cc2c(cc1OC)-c1c(OC)c(OC)cc3c1C(C2)N(C)CC3 (configuration not stated)	-22.3	-6.0	0.6%	4.15µM*	126.4%
COc1cc(/C=N/NC(=O)c2ccc(O)cc2)ccc1OCC(=O)N1CC(C)OC(C)C1 (configuration not stated)	36.9*	14.1*	6.9%	-6.3%	10.8%
COc1ccc(NC(=O)CC2C(=O)N(c3ccc(Cl)cc3)C(=S)N2CCc2ccccn2)cc1 (configuration not stated)	10.1	17.6	-2.6%	?	?
COc1ccc(CCCC(=O)NCCc2ccccc2)c(C)c1	13.4	0.9	-27.8%	?	?
Cc1c(NC(=O)c2cc(-c3ccccc3)on2)c(=O)n(-c2ccccc2)n1C	-25.3	-0.8	-4.6%	4.0%	-17.2%
CN(CCOC(=O)c1ccc2c(c1)OCCO2)Cc1ccccc1	19.3*	41.1*	-1.3%	17.1%	34.6%
Cc1nc(SCC(=O)NCC2CCCO2)[nH]c(=O)c1C (configuration not stated)	nt	nt	nt	14.9%	4.1%
O=C(Nc1ccc(N2CCCC2)c(Cl)c1)c1cccs1	95.0*	71.3*	-34.9%	?	?
COc1ccc(N2CCN(C(=O)COC(=O)COc3ccc(C#N)cc3)CC2)cc1	nt	nt	nt	0.4%	17.6%
O=c1c2[nH]c3ccccc3c2nc2n1CCCS2	73.8*	38.2*	nt	67.0%	?
COc1ccc(NC(C)=O)cc1NC(=O)c1cccc(S(=O)(=O)N2CCN(Cc3ccccc3)CC2)c1	nt	nt	nt	?	3.7µM*
O=C(NCc1ccccc1)NC1CC2CCC(C1)N2Cc1ccco1 (configuration not stated)	23.0	-4.0	-15.7%	-3.6%	-21.2%
COc1cccc(C(=O)OCCN(C)C(C)(C)C)c1	-4.4	-5.8	3.3%	nt	8.28µM*
CCC1(CC)Nc2ccccc2C(=O)N1c1ccc(NC(C)=O)cc1	17.5	11.7*	-6.2%	52.7%	76.8%
Cc1ccc2nc(-c3ccccc3)cn2c1	-12.6	1.2	-45.3%	49.6%	?
Cc1cc(C)n2nc(CCCO)nc2n1	3.2	-1.2	3.7%	0.0%	8.3%
